Laboratory results taken from PubChem BioAssay (NCATS).
“And” between values parts separate entries of the source, which are not always exact repeats. Equal values may be shown once. Records with an inconclusive call do not appear. Where a call stands in place of a potency, no number is given. The source made the active and inactive calls. Unless noted, calls follow the shape of the full dose curve.

What was measured:
[1] = Validation screen for inhibitors of Lassa infection (AID 463096)
[2] = qHTS for Inhibitors of the Functional Ribonucleoprotein Complex (vRNP) of Lassa (LASV) Arenavirus: LASV Primary Screen - GLuc reporter signal (AID 1347082; calls by dose curve; tested in HEK293 reporter line; also: nearly all actives have a fitted effect of over 60% in size)
[3] = qHTS for Inhibitors of the Functional Ribonucleoprotein Complex (vRNP) of Lassa (LASV) Arenavirus: Viability assay - alamar blue signal for LASV Primary Screen (AID 1347083; calls by dose curve; tested in HEK293 reporter line; also: nearly all actives have a fitted effect of over 80% in size)
[4] = qHTS for Inhibitors of the Functional Ribonucleoprotein Complex (vRNP) of Lymphocytic Choriomeningitis Arenaviruses (LCMV): Viability assay - alamar blue signal for LCMV Primary Screen (AID 1347085; calls by dose curve; tested in HEK293 reporter line; also: nearly all actives have a fitted effect of over 80% in size)
[5] = biological target: Nucleoprotein (Lymphocytic choriomeningitis virus (strain Armstrong)) (UniProt P09992); experiment: qHTS for Inhibitors of the Functional Ribonucleoprotein Complex (vRNP) of Lymphocytic Choriomeningitis Arenaviruses (LCMV): LCMV Primary Screen - GLuc reporter signal (AID 1347086); also: nearly all actives have a fitted effect of over 70% in size
Nucleoprotein (Lymphocytic choriomeningitis virus (strain Armstrong)), sequence (P09992 whole entry, looked up): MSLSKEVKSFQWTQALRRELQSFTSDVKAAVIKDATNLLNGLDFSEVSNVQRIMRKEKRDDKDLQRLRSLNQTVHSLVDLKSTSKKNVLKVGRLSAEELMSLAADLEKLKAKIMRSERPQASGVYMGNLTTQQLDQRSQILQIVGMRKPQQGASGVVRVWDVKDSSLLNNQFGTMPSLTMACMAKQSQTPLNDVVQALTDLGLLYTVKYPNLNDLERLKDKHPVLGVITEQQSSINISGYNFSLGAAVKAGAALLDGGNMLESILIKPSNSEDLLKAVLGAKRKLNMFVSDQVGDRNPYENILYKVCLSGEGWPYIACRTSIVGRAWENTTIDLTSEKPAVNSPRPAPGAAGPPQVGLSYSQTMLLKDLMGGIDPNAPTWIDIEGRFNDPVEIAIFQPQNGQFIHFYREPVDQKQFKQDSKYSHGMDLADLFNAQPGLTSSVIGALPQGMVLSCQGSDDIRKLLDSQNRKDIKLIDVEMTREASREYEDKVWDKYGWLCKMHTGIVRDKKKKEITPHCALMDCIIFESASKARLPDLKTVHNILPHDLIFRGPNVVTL

[6] = Primary qHTS for inhibitors of SARS-S pseudo-typed particle cell entry (AID 1479145); also: nearly all actives have a fitted effect of over 45% in size
[7] = Primary qHTS for Huh7 cytotoxicity: counterscreen for inhibitors of MERS-S pseudotyped particle cell entry (AID 1479147); conditions: outcome: dose series up to 57.1 µM unless noted
[8] = Primary qHTS for inhibitors of MERS-S pseudo-typed particle cell entry (AID 1479149); also: nearly all actives have a fitted effect of over 60% in size
[9] = Primary qHTS for Vero E6 cytotoxicity: counterscreen for inhibitors of SARS-S pseudo-typed particle cell entry (AID 1479150); conditions: outcome: dose series up to 57.1 µM unless noted
[10] = Cytotoxicity counterscreen for inhibitors of SARS-CoV-2 cell entry (AID 1645845); also: nearly all actives have a fitted effect of over 50% in size
Outline: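 Expi293F/hACE2 cells seeded overnight; cpd pin-transferred in DMSO, 1 h preincubation, + media, 48 h 37 C 5% CO2; ATPLite 1step luminescence; normalized to cells and no cells.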

[11] = Primary qHTS to identify inhibitors of SARS-CoV-2 cell entry (AID 1645846); conditions: activity change, negative = inhibition: at 57.1 µM (top of the series) unless noted; also: nearly all actives have a fitted effect of over 45% in size
Outline: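 HEK293-ACE2 (Expi293F, stable hACE2), 1500 cells/well, o/n 37C; cpd 23 nL pin, 1 h; MLV-PP w/ SARS-CoV-2-S (Wuhan-Hu-1, Δ19 C-term); 48 h 37C; Bright-Glo luminescence; normalized vs S-PP and bald PP.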

[12] = qHTS profiling of the MIPE4 collection as inhibitors of Plasmodium falciparum (3D7) proliferation (AID 743344; call rule not given here); conditions: P. falciparum 3D7 in erythrocytes, SYBR Green DNA fluorescence, 72 h; at 28.5 µM (top of the series) unless noted
Outline: (§1)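 Erythrocytes infected with P. falciparum (0.3% parasitemia, 2.5% hematocrit) incubated with compounds 72 h at 37 C, 5% CO2. Lysis with saponin/Triton buffer containing SYBR Green I, overnight at room temperature in the dark; DNA fluorescence (485/535 nm) normalised to 0.29 uM artemisinin and DMSO.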

[13] = qHTS profiling of the MIPE4 collection as inhibitors of Plasmodium falciparum (DD2) proliferation (AID 743345; call rule not given here); conditions: P. falciparum Dd2 in erythrocytes, SYBR Green DNA, 72 h; at 28.5 µM (top of the series) unless noted
Outline: as §1

[14] = qHTS profiling of the MIPE4 collection as inhibitors of Plasmodium falciparum (HB3) proliferation (AID 743347; call rule not given here); conditions: P. falciparum HB3 in erythrocytes, SYBR Green DNA, 72 h; at 28.5 µM (top of the series) unless noted
Outline: as §1

[15] = biological target: Alpha-galactosidase (Coffea arabica) (UniProt Q42656); experiment: Counterscreen for Glucocerebrosidase Inhibitors: qHTS Assay for Coffee Bean alpha-Galactosidase at pH 4.5 (AID 957; active = well fitted curve in the direction sought with a large enough effect; an effect the other way counts as inactive or inconclusive)
Alpha-galactosidase (Coffea arabica), sequence (Q42656 whole entry, looked up): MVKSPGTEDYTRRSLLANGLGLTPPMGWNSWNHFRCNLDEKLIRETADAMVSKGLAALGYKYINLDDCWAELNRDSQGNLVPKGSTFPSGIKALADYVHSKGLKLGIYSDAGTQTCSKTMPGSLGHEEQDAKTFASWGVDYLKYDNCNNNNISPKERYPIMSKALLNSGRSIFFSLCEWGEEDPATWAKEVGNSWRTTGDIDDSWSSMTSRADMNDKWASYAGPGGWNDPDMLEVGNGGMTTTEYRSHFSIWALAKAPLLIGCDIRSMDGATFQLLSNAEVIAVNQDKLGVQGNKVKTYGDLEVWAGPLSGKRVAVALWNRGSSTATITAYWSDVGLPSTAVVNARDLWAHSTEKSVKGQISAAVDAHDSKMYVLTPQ
Outline: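 AC50 values derive from Hill-equation modeling of concentration-response data, normalized to no-enzyme and full-activity controls. The pH 4.5 citrate assay used 2 nM coffee bean enzyme and 80 uM fluorogenic substrate for 20 min.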

[16] = biological target: Alpha-galactosidase (Coffea arabica) (UniProt Q42656); experiment: Counterscreen for Glucocerebrosidase Inhibitors: qHTS Assay for Coffee Bean alpha-Galactosidase at pH 5.9 (AID 998; active = well fitted curve in the direction sought with a large enough effect; an effect the other way counts as inactive or inconclusive)
Outline: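 Green coffee bean enzyme (2 nM final) was incubated with compounds (0.7 nM–77 uM) and 4-methylumbelliferyl alpha-D-galactopyranoside (80 uM) in citrate buffer pH 5.9, 20 min at room temperature. High-pH stop; fluorescence 365/440 nm; AC50 from Hill fits.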

[17] = Inducers of the Endoplasmic Reticulum Stress Response (ERSR) in human glioma: Validation (AID 504836; active = well fitted curve in the direction sought with a large enough effect; an effect the other way counts as inactive or inconclusive)
Outline: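 Stably transfected U87-MG human glioma cells carrying a GRP78-based luminescent sensor were seeded at 1000 cells/well, pin-dosed with compounds and incubated 16 h. Luciferase reagent was then added, and end-point luminescence was read after 10 min at room temperature.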

SMILES	Potency [1]	Potency [2]	Potency [3]	Potency [4]	Potency [5]	Potency [6]	outcome [7]	Potency [8]	outcome [9]	Potency [10]	activity change, negative = inhibition [11]	Potency [11]	parasite growth, % of DMSO control [12]	parasite growth remaining, % of DMSO control (lower = more inhibition) [13]	growth, % of control [14]	outcome [6]	activity change, negative = inhibition [8]	outcome [15]	outcome [16]	outcome [17]
CN[C@H](CC(C)C)C(=O)N[C@H]1C(=O)N[C@@H](CC(N)=O)C(=O)N[C@H]2C(=O)N[C@H]3C(=O)N[C@H](C(=O)N[C@H](C(=O)O)c4cc(O)cc(O)c4-c4cc3ccc4O)[C@H](O)c3ccc(c(Cl)c3)Oc3cc2cc(c3O[C@@H]2O[C@H](CO)[C@@H](O)[C@H](O)[C@H]2O[C@H]2C[C@](C)(N)[C@H](O)[C@H](C)O2)Oc2ccc(cc2Cl)[C@H]1O	inactive	inactive	inactive	inactive	inactive	inactive	inactive [at 26.4 µM]	inactive	inactive	inactive	-14.9% [at 27.1 µM] and -31.1% [at 27.1 µM]									
CC1=C(/C=C/C(C)=C/C=C/C(C)=C/C=C/C=C(C)/C=C/C=C(C)/C=C/C2=C(C)C[C@@H](O)CC2(C)C)C(C)(C)C[C@H](O)C1		inactive	inactive	inactive	inactive	inactive	inactive	inactive	inactive	inactive										
CCCCCCCCCCCCCCCC(=O)OC[C@@H](NC(=O)C(Cl)Cl)[C@H](O)c1ccc([N+](=O)[O-])cc1		inactive	inactive	inactive	inactive	inactive	inactive	inactive	inactive	inactive		inactive								
CN1C2CCC1CC(OC(=O)C(CO)c1ccccc1)C2 (configuration not stated)	inactive	inactive	inactive	inactive	inactive					inactive	-16.5%		88.6%	94.5%	108%					
NCC1CCC(C(=O)O)CC1 (configuration not stated)		inactive	inactive	inactive	inactive		inactive [at 11.4 µM]		inactive [at 11.4 µM]	inactive		inactive				inactive [at 11.4 µM]	2.4% [at 11.4 µM] (inactive)			
CCCC1O[C@@H]2C[C@H]3[C@@H]4CCC5=CC(=O)C=C[C@]5(C)[C@H]4[C@@H](O)C[C@]3(C)[C@]2(C(=O)CO)O1 (some centres not stated)		inactive	inactive	inactive	inactive	inactive	inactive	inactive	inactive	inactive	-23.4%							inactive	inactive	inactive
C[N+](C)(C)CCO	inactive	inactive	inactive	inactive	inactive	inactive	inactive [at 114 µM]	inactive	inactive [at 114 µM]	inactive	-23.8% [at 114 µM]							inactive	inactive	inactive
